Laboratory results from PubChem BioAssay (Tox21).
Several values for one entry are separate records, joined by “and”; a condition that tells them apart may be missing. Identical values can stand only once. Records with an inconclusive call do not appear. A call without a number means that no potency is given here. Where a structure was tested more than once in an assay, its records may differ in their call. Activity calls are given as the source filed them. Unless noted, calls come from the whole dose curve.

Assays:
[1] = Nuclear factor erythroid 2-related factor 2/antioxidant responsive element (Nrf2/ARE) small molecule agonists: qHTS cell viability counter screen in human keratinocytes (AID 1919968; active = well fitted curve in the direction sought with a large enough effect in the repeat runs; an effect the other way counts as inactive or inconclusive; note: nearly all actives have a fitted effect of over 55% in size)
How it was run: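 Fluorescence read-out from CellTiter-Fluor after 1 h at 37 C. Wells held HaCaT-derived ARE-luciferase reporter cells (1,500/well) treated 23 h with DMSO-dissolved compounds. Run in the same wells as the luciferase agonist read.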

[2] = Nuclear factor erythroid 2-related factor 2/antioxidant responsive element (Nrf2/ARE) small molecule agonists: luciferase reporter gene qHTS assay in human keratinocytes (AID 1919969); note: nearly all actives have a fitted effect of over 35% in size; note: potency is the fitted concentration of half-maximal effect
[3] = biological target: Gonadotropin-releasing hormone receptor (Homo sapiens) (UniProt P30968); assay: Human gonadotropin-releasing hormone receptor (GnRHR) small molecule agonists, calcium flux assay in GnRHR-HEK293 cells (AID 1920063); note: nearly all actives have a fitted effect of over 35% in size
Sequence of Gonadotropin-releasing hormone receptor (Homo sapiens) (P30968 whole entry, looked up): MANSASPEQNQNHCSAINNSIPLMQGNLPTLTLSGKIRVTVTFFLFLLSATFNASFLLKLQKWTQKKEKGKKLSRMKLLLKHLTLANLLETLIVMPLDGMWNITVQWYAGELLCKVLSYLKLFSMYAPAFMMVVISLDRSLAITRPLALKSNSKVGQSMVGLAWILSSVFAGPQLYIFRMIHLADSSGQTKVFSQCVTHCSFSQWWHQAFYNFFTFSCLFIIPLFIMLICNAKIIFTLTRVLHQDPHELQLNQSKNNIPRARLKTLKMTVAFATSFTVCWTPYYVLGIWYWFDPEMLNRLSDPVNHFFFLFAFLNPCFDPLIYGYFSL
How it was run: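 Calcium-dye fluorescence, Ex/Em=480/540, recorded every 1 sec over 3 min after compound addition to GnRHR-HEK293 cells. Cells had been seeded 18 hours earlier and dye-loaded for 1 hour at 37 C. Fifteen concentrations, triplicates.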

[4] = biological target: KiSS-1 receptor (Homo sapiens) (UniProt Q969F8); assay: Human kisspeptin (KISS1R) small molecule agonists, calcium flux assay in KISS1R-HEK293 cells (AID 1920064; active = well fitted curve in the direction sought with a large enough effect in the repeat runs; an effect the other way counts as inactive or inconclusive)
Sequence of KiSS-1 receptor (Homo sapiens) (Q969F8 whole entry, looked up): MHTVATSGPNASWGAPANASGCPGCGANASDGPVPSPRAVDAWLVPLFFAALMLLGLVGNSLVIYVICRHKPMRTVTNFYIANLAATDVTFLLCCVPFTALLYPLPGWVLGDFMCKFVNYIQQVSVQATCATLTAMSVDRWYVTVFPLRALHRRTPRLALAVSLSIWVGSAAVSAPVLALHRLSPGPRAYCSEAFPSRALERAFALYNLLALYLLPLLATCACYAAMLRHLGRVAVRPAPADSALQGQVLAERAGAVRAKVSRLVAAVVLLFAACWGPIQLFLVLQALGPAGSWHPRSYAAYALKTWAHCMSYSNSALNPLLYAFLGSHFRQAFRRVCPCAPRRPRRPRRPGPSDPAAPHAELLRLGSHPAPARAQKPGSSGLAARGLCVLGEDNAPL
How it was run: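 Calcium flux read-out: kinetic fluorescence at Ex/Em=480/540, 1 s intervals over 3 min, after pin-tool compound addition to dye-loaded KISS1R-HEK293 cells. Fifteen concentrations, triplicates.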

[5] = G protein-coupled receptor (GPCR) small molecule agonists, calcium flux assay: HEK293 wild type cell line counter screen (AID 1920065)
How it was run: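 Agonist mode; 18 h seeding at 37 C, 1 h dye load at 37 C; compounds pinned from DMSO, ATP as positive control; kinetic fluorescence 480/540 nm, 3 min, 1 s reads; 15 concentrations, triplicate.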

[6] = p53 small molecule agonists, cell-based qHTS assay with human liver microsomes (AID 1963577);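 note: p53 response element beta-lactamase reporter cells with liver microsomes plus NADPH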
How it was run: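 16 h, 37 C exposure of p53RE-bla cells to compounds with human liver microsomes and NADPH (0.5 mg/mL final each); detection via LiveBLAzer mixture, 2 h dark at room temperature.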

[7] = p53 small molecule agonists, cell-based qHTS assay with rat liver microsomes (AID 1963578)
How it was run: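 With rat liver microsomes and NADPH present (0.5 mg/mL final each), p53RE-bla cells are treated with compound for 16 h at 37 C. LiveBLAzer detection mixture is then applied for 2 h at room temperature in the dark.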

[8] = p53 small molecule agonists, cell-based qHTS assay with human liver microsomes: qHTS cell viability counter screen (AID 1963579); note: nearly all actives have a fitted effect of over 45% in size
How it was run: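 In this multiplexed counter screen, the reporter plates were subsequently treated with CellTiter-Glo so that cell viability, reflected by luminescence, could be recorded for p53RE-bla cells dosed 16 h with compounds under microsomal activation (HLM and NADPH).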

[9] = p53 small molecule agonists, cell-based qHTS assay with rat liver microsomes: qHTS cell viability counter screen (AID 1963580); note: nearly all actives have a fitted effect of over 45% in size
How it was run: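 Counter screen for cytotoxicity under metabolic activation: rat liver microsomes and NADPH, 0.5 mg/mL final each, added with compounds to p53RE-bla HCT-116 cells; 16 h at 37 C, then ATP luminescence read.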

[10] = p53 small molecule agonists, cell-based qHTS assay: qHTS cell viability counter screen (AID 1963581); note: nearly all actives have a fitted effect of over 45% in size
How it was run: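 Cytotoxicity read-out: ATP-based luminescence (CellTiter-Glo, 30 min RT) measured in the same wells as the p53 reporter assay, HCT-116 p53RE-bla cells, 16 h compound exposure at 37 C.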

[11] = p53 small molecule agonists, cell-based qHTS assay (AID 1963582; active = well fitted activation curve with a large enough effect in the signal ratio in the repeat runs, not every such curve was filed as active; the % refers to the signal ratio)
How it was run: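 Fluorescence intensity read-out of a beta-lactamase reporter under a p53 response element. Cells were exposed to DMSO-dissolved compounds for 16 h at 37 C, then developed with FRET substrate for 2 h at RT.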

[12] = biological target: 5-hydroxytryptamine receptor 2A (Homo sapiens) (UniProt P28223); assay: 5-hydroxytryptamine receptor 2A (HTR2A) small molecule antagonists, cell-based qHTS assay (AID 1963586); note: nearly all actives have a fitted effect of over 45% in size; note: potency is the fitted concentration of half-maximal effect
Sequence of 5-hydroxytryptamine receptor 2A (Homo sapiens) (P28223 whole entry, looked up): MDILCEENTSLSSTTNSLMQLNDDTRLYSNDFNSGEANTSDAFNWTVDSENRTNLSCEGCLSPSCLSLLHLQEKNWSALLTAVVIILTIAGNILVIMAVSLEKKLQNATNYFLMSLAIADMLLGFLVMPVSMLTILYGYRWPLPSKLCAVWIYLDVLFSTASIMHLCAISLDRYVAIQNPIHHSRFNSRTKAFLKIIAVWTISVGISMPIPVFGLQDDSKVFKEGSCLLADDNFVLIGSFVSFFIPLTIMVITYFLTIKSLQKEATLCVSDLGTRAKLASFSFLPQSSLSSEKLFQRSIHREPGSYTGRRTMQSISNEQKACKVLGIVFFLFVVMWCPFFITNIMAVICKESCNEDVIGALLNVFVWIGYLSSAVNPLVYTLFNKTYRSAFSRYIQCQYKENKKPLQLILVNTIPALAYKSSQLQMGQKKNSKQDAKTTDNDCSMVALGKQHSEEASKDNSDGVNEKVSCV
How it was run: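 CHO cells stably expressing human HTR2A were plated for 18 h at 37 C, then loaded with calcium dye for 1 h. Compounds were preincubated 5 min at room temperature before DOI (4 nM solution) was added. Kinetic fluorescence was read for 3 min.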

[13] = biological target: 5-hydroxytryptamine receptor 2A (Homo sapiens) (UniProt P28223); assay: 5-hydroxytryptamine receptor 2A (HTR2A) small molecule agonists, cell-based qHTS assay (AID 1963587); note: nearly all actives have a fitted effect of over 30% in size
How it was run: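 HTR2A-CHO cells, plated 18 h at 37 C/5% CO2, dye-loaded 1 h at 37 C; compounds in DMSO added by pin tool (agonist mode). Intracellular calcium flux read as kinetic fluorescence on FDSS over 2 min at 1 s intervals.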

[14] = biological target: Muscarinic acetylcholine receptor M1 (Homo sapiens) (UniProt P11229); assay: Cholinergic receptor muscarinic 1 (CHRM1) small molecule antagonists, cell-based qHTS assay (AID 1963588); note: nearly all actives have a fitted effect of over 40% in size
Sequence of Muscarinic acetylcholine receptor M1 (Homo sapiens) (P11229 whole entry, looked up): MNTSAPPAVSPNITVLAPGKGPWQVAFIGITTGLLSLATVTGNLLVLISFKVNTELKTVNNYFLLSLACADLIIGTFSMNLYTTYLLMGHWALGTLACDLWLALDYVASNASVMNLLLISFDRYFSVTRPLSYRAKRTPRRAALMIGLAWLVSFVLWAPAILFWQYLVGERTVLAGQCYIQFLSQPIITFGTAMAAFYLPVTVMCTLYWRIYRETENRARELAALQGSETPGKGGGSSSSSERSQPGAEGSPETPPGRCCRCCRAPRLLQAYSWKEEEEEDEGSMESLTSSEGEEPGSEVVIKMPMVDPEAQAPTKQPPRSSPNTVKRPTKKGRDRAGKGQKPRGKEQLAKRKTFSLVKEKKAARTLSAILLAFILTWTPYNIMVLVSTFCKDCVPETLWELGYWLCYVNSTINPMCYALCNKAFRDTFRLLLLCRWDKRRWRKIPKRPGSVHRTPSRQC
How it was run: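 Compounds were tested at 15 concentrations in three independent runs. Dye-loaded CHRM1-CHO cells were exposed 5 min at room temperature before stimulation by acetylcholine added at 50nM. Intracellular calcium was read kinetically on FDSS for 3 min.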

[15] = biological target: Muscarinic acetylcholine receptor M1 (Homo sapiens) (UniProt P11229); assay: Cholinergic receptor muscarinic 1 (CHRM1) small molecule agonists, cell-based qHTS assay (AID 1963589); note: nearly all actives have a fitted effect of over 35% in size
How it was run: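 Calcium flux read-out: kinetic fluorescence at 1 sec intervals after pin-tool compound addition to dye-loaded CHRM1-CHO cells (human M1). Agonist mode; 15 concentrations tested in triplicate independent runs.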

[16] = cAMP Responsive Elements (CRE) small molecule agonists, cell-based qHTS assay (AID 1963590)
How it was run: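 Beta-lactamase reporter readout: LiveBLAzer B/G FRET substrate, 2 h at room temperature, added after 3 h compound treatment of CRE-bla HEK 293T cells at 37 C/5% CO2.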

[17] = cAMP Responsive Elements (CRE) small molecule antagonists, cell-based qHTS assay (AID 1963591; active = well fitted inhibition curve with a large enough effect in the signal ratio in the repeat runs, not every such curve was filed as active; the % refers to the signal ratio)
How it was run: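 HEK293T CRE-bla; 18 h preincubation; compound pin-transfer; NKH477 0.25 uM final, 3 h, 37 C; LiveBLAzer FRET substrate 2 h RT.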

[18] = biological target: Beta-2 adrenergic receptor (Homo sapiens) (UniProt P07550); assay: Adrenergic beta2 receptor (ADRB2) small molecule antagonists, cell-based qHTS assay (AID 1963592); note: series mostly up to about 92 µM; nearly all actives have a fitted effect of over 50% in size
Sequence of Beta-2 adrenergic receptor (Homo sapiens) (P07550 whole entry, looked up): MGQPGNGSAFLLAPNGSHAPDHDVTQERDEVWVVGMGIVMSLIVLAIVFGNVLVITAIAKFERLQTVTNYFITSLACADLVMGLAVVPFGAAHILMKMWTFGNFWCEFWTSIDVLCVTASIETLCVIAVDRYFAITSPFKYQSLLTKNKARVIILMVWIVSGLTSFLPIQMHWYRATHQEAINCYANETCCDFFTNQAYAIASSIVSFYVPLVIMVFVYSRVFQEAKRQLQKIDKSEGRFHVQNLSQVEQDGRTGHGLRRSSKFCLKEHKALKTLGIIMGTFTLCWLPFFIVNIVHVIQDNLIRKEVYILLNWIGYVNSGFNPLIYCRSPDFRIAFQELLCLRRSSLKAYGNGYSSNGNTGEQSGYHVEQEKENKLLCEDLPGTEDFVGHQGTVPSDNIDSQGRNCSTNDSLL
How it was run: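 Assay format: CHO-ADRB2 cells, 18-20hr seeding at 37C/5% CO2, then compound plus 1nM isoproterenol agonist mix for 0.5hr RT. Homogeneous time-resolved fluorescence cAMP detection after 1hr, expressed as 665/615 nm ratio.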

[19] = biological target: Beta-2 adrenergic receptor (Homo sapiens) (UniProt P07550); assay: Adrenergic beta2 receptor (ADRB2) small molecule agonists, cell-based qHTS assay (AID 1963593);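 note: CHO cells stably overexpressing human ADRB2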
How it was run: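 CHO cells stably over-expressing ADRB2 were plated overnight at 37C, then dosed with compounds plus a stimulation mix containing 100uM IBMX and 25uM Ro-20-1724 for 0.5hr at room temperature. cAMP was measured by HTRF competition, 1hr.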

[20] = biological target: D(2) dopamine receptor (Homo sapiens) (UniProt P14416); assay: Dopamine D2 receptor (DRD2) small molecule agonists, cell-based qHTS assay (AID 1963594); note: nearly all actives have a fitted effect of over 35% in size
Sequence of D(2) dopamine receptor (Homo sapiens) (P14416 whole entry, looked up): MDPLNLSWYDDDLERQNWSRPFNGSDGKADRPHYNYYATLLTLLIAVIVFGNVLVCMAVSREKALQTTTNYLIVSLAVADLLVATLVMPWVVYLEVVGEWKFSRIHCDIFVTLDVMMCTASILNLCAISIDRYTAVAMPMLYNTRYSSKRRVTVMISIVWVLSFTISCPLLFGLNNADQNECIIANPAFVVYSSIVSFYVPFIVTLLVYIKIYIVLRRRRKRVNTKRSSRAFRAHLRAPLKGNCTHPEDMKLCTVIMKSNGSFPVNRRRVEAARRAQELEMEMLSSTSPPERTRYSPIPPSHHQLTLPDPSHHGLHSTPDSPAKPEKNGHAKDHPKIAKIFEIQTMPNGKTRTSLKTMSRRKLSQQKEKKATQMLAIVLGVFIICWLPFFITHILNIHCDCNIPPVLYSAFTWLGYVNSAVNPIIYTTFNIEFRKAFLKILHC
How it was run: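 HEK293 cells stably expressing DRD2 were cultured 24 h at 37 C, then given Ro20-1724 (0.1 mM final) and compounds for 10 min at room temperature. NKH477 (200nM) was then added for 30 min. cAMP was read by HTRF.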

Compound | Potency [1] | Potency [2] | Potency [3] | Potency [4] | Potency [5] | Potency [6] | Potency [7] | Potency [8] | Potency [9] | Potency [10] | Potency [11] | Potency [12] | Potency [13] | Potency [14] | Potency [15] | Potency [16] | Potency [17] | Potency [18] | Potency [19] | Potency [20]
CC(C)C(=O)c1c(C(C)C)nn2ccccc12 | inactive | inactive | inactive | inactive | inactive | inactive | inactive | inactive | inactive | inactive | inactive | inactive | inactive | inactive | inactive | inactive | inactive | inactive | inactive | inactive
CN(C)c1ccc(Cc2ccc(N(C)C)cc2)cc1 | inactive | inactive and 34.4 µM (active) | inactive | inactive | inactive | inactive | inactive | inactive | inactive | inactive | inactive | 4.23 µM (active) | inactive | inactive | inactive | inactive | inactive | inactive | inactive | inactive
Cc1ccc(C(=O)Nc2ccc(S(=O)(=O)O)c3cc(S(=O)(=O)O)cc(S(=O)(=O)O)c23)cc1NC(=O)c1cccc(NC(=O)Nc2cccc(C(=O)Nc3cc(C(=O)Nc4ccc(S(=O)(=O)O)c5cc(S(=O)(=O)O)cc(S(=O)(=O)O)c45)ccc3C)c2)c1 | inactive | inactive | inactive | inactive | inactive | inactive | inactive | inactive | inactive | inactive | inactive | inactive | inactive | inactive | inactive | inactive | inactive | inactive | inactive | inactive
CCCCCCCOC(C)=O | inactive | inactive | inactive | inactive | inactive | inactive | inactive | inactive | inactive | inactive | inactive | inactive | inactive | inactive | inactive | inactive | inactive | inactive | inactive | inactive
Cc1nc(C)c(C)nc1C | inactive | inactive | inactive | inactive | inactive | inactive | inactive | inactive | inactive | inactive | inactive | inactive | inactive | inactive | inactive | inactive | inactive | inactive | inactive | inactive
CC(C)=CCCC(C)CCOC(=O)C(C)C (configuration not stated) | inactive | inactive | inactive | inactive | inactive | inactive | inactive | inactive | inactive | inactive | inactive | inactive | inactive | inactive | inactive | inactive | inactive | inactive | inactive | inactive
COc1nc(C)nc(NC(=O)NS(=O)(=O)c2ccccc2OCCCl)n1 | inactive | inactive | inactive | inactive | inactive | inactive | inactive | inactive | inactive | inactive | inactive | inactive | inactive | inactive | inactive | inactive | inactive | inactive |  | inactive
Cc1ccc(C(C)NC(=O)[C@@H](NC(=O)OC(C)C)C(C)C)cc1 (some centres not stated) | inactive | inactive | inactive | inactive | inactive | inactive | inactive | inactive | inactive | inactive | inactive | inactive | inactive | inactive | inactive | inactive | inactive | inactive |  | inactive
CCCCCCCCCCCCCCCCC | inactive | inactive | inactive | inactive | inactive | inactive | inactive | inactive | inactive | inactive | inactive | inactive | inactive | inactive | inactive | inactive | inactive | inactive |  | inactive
